Consider 11 molecules from PubChem BioAssay.

Assay [1] can be described thus: A549 cell viability effects, profiling panel, calcein-AM fluorescence, 48 h, basal (AID 1162). The settings on record: higher = more signal.
Assay [2] in a line: adipocyte viability effects, profiling panel, cell-based, 3T3-L1 adipocytes, calcein-AM fluorescence, 48 h, basal (AID 1163). The settings on record: 3T3-L1 adipocytes viability, higher = more signal.
Assay [3] can be described thus: HepG2 cell viability effects, profiling panel, calcein-AM fluorescence, 48 h, basal (AID 1164). To be noted: higher = more signal.
Assay [4] in a line: MM1S cell viability effects, profiling panel, calcein-AM fluorescence, 48 h, basal (AID 1165).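 Also: viability of MM1S multiple myeloma cells under basal unstimulated conditions.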 The settings on record: higher = more signal.
The nature of assay [5]: basal RPMI8226 viability, no added stimulus, profiling panel, cell-based, calcein-AM fluorescence, 48 h, PK04 Diversity Set (AID 1166).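 Also: cells grown under basal conditions without added stimulus.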 To be noted: RPMI8226 myeloma viability, higher = more signal.
Assay [6] can be described thus: basal HepG2 mitochondrial membrane potential changes, profiling panel, cell-based, JC-1 fluorescence, 24 h, 100 nL compound (AID 1167). The settings on record: higher = more signal.
The nature of assay [7]: basal 3T3-L1 adipocyte mitochondrial potential changes, profiling panel, cell-based, JC-1 fluorescence, 3T3-L1 adipocytes, 24 h, 100 nL compound (AID 1168). The settings on record: JC-1 mitochondrial fluorescence, higher = more signal, called active from +8 up or from −8 down.
Assay [8] can be described thus: basal RPMI8226 mitochondrial membrane potential changes, profiling panel, cell-based, JC-1 fluorescence, 24 h, 100 nL compound (AID 1169). The settings on record: RPMI8226 myeloma, JC-1 mitochondrial potential fluorescence, higher = more signal.
Assay [9] is described as follows: basal MM1S mitochondrial membrane potential changes, profiling panel, cell-based, JC-1 fluorescence, 24 h, 100 nL compound (AID 1170). The settings on record: higher = more signal.
Assay [10] in a line: A549 lung cancer cell viability effects, profiling panel, resazurin fluorescence, 24 h, PK04 Diversity Set (AID 1171). To be noted: higher = more signal, called active from +8 up or from −8 down.

Each structure is given as a SMILES string. The source made the active and inactive calls.
Also: test concentration not given here.

Consider `CCCN1C(=O)[C@@]2(c3ccc([N+](=O)[O-])cc3)CC(=O)N(CC34CC5CC(CC(C5)C3)C4)[C@@H]2c2ccc(CO)cc21`, for which the z-score in assay [1] was 0.129; in assay [2] it was -0.4; in assay [3], -0.301; in assay [4] it was -0.194; in assay [5], 0.448; in assay [6] it was -0.885. In addition, the z-score in [7] was -0.656 (inactive); in assay [8], 0.282; in assay [9], -0.315; in [10] it was 0.0382 (inactive).
As to `CN(C)CCCNC(=O)[C@@H]1c2ccccc2C(=O)N(Cc2ccccc2C(F)(F)F)[C@H]1c1ccc(CO)cc1`, the z-score was 1.42 in assay [1]; 0.747 in [2]; 1.13 in [3]; 0.353 in assay [4]; 1.09 in assay [5]; 2.98 in assay [6]. Moreover, the z-score in assay [7] was -0.343 (inactive); in assay [8] it was 0.188; in [9] it was -0.317; in assay [10], 1.45 (inactive).
With `NC(=O)N1C(=O)C2C(C1=O)C1C=C(CCCO)C2C(C2CC2)N1Cc1sc2ccccc2c1Cl` (stereo not given), the z-score in assay [1] was 1.01; in assay [2], 0.66; in assay [3], 0.839; in assay [4], -2.97; in [5], -0.868; in assay [6] it was 0.709. Besides, the z-score is 0.0485 (inactive) in assay [7], -0.0842 in assay [8], 0.193 in assay [9] and 1.09 (inactive) in assay [10].
Turning to `CCOC(=O)C[C@H]1[C@H](OC(=O)Cc2ccc3c(c2)OCO3)[C@@H](NC(=O)Cc2ccc(OC)cc2)c2cc(OCCCO)ccc2N1C(=O)Cc1ccc(OC)cc1`, the z-score in [1] was 2.07; in assay [2], 1.17; in assay [3], 1.57; in assay [4] it was 0.405; in assay [5], -0.658; in [6] it was 1.34. Besides, the z-score in [7] is 0.376 (inactive); in assay [8] it was 0.229; in assay [9] it was -0.88; in assay [10], -0.379 (inactive).
For the molecule `CC(C)C[C@@H]1NC(=O)[C@@]23C(=O)N[C@@H](Cc4ccccc4)C2[C@H](C)[C@@]2(C)O[C@H]2C3/C=C/C/C=C\CNC(=O)CNC1=O` (stereo not given in full), the z-score in assay [1] was 0.201; in assay [2] it was 0.97; in [3], -0.47; in assay [4], -0.288; in assay [5], -0.174; in assay [6], -0.572. For the same molecule, the z-score in [7] is -0.159 (inactive); in [8], 0.149; in assay [9], 0.694; in [10] it was -0.624 (inactive).
Consider `COCCOC(=O)N1C(=O)[C@@]2(c3cc(C#CCCO)ccc31)[C@H](c1ccc(OCCO)cc1)N1[C@H](c3ccccc3)[C@H](c3ccccc3)OC(=O)[C@H]1[C@@H]2C(=O)N1CCCCCCC1`, for which the z-score in [1] is 0.139; in assay [2], 0.005; in assay [3], -0.584; in [4], -0.993; in [5], -1.03; in assay [6], -0.437. Further, the z-score was -2.09 (inactive) in [7], 0.309 in assay [8], -0.958 in assay [9] and -0.232 (inactive) in [10].
For the molecule `O=C(NCc1ccccc1)[C@@H]1c2ccccc2C(=O)N(Cc2ccc(OC(F)(F)F)cc2)[C@H]1c1ccc(CO)cc1`, the z-score in assay [1] was 1.29; in assay [2], 0.711; in assay [3], 0.77; in assay [4], -0.279; in [5] it was 0.473; in assay [6], 2.44. Besides, the z-score in assay [7] is -0.602 (inactive); in assay [8] it was -0.728; in assay [9], 0.809; in assay [10], 1.39 (inactive).
In the case of `CN(C)CCCNC(=O)[C@@]1(C)c2ccccc2C(=O)N(Cc2ccc(OC(F)(F)F)cc2)[C@H]1c1ccc(CO)cc1`, the z-score was 0.173 in assay [1]; 0.886 in assay [2]; -0.261 in assay [3]; -0.0385 in assay [4]; 0.513 in assay [5]; 1.88 in [6]. The z-score in assay [7] is -0.422 (inactive); in [8] it was -0.136; in assay [9] it was 0.197; in assay [10] it was 0.074 (inactive).
With `C=CCOC(=O)[C@H]1[C@@H]2C(=O)O[C@@H](c3ccccc3)[C@@H](c3ccccc3)N2[C@@H](c2ccc(OCCOC(=O)[C@@H]3C[C@@H]4C(=O)N[C@@H](CCCC[N+](C)(C)C)C(=O)N4[C@@H]3c3ccc(O)cc3)cc2)[C@]12C(=O)Nc1ccc(I)cc12`, the z-score in [1] was -0.717; in [2] it was -0.169; in [3], -0.457; in assay [4], -2.9; in assay [5], -1.43; in [6] it was -2. The z-score in [7] was 0.638 (inactive); in assay [8] it was -0.767; in assay [9] it was -0.879; in [10], 0.281 (inactive).
`CC(C)=CCCC(C)=CC(O)C1C=CC2C(=O)NC(=O)C2N1Nc1ccccn1` (stereo not given): the z-score in assay [1] is 0.531; in assay [2], -0.446; in assay [3], 1.29; in assay [4] it was 0.617; in assay [5], 0.586; in assay [6], -0.23. Also, the z-score is -0.503 (inactive) in assay [7], 0.333 in [8], 0.0809 in assay [9] and -1.39 (inactive) in assay [10].
For the molecule `COCCOC(=O)N1C(=O)[C@@]2(c3ccccc31)[C@H](C(=O)N1CCN(c3ncccn3)CC1)[C@H]1C(=O)O[C@H](c3ccccc3)[C@H](c3ccccc3)N1[C@@H]2c1ccccc1OCCO`, the z-score in assay [1] was 1.14; in assay [2] it was 0.549; in assay [3], -0.0577; in assay [4], 0.0079; in assay [5], -0.203; in assay [6], -0.195. Moreover, the z-score in assay [7] was 0.204 (inactive); in assay [8], -0.248; in [9] it was -0.742; in assay [10] it was -0.166 (inactive).
